Reference: PubChem BioAssay AID588393 (NMMLSC, 2011)

System: Rab7 GTPase, wild type (Canis lupus familiaris)
Experiment: Rab7 wildtype GTP binding inhibitors, SAR follow-up, Cdc42 probe extension project, biochemical, dog Rab7, bead multiplex flow cytometry, round 1 (AID 588393)
Details: GST-Rab7 beads, Bodipy-FL-GTP binding, EDTA; series mostly up to 100 µM; % response (GTP binding): at the top concentration;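 active = valid curve fit, half-maximal dose at most 10 µM, and binding change across doses at least 30%; inactive = the rest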

% response (GTP binding), inactive:
NS(=O)(=O)c1ccc(N2N=C(c3ccccc3)CC2c2ccccc2)cc1 (stereo not drawn) 90.4%, O=C(C#Cc1ccccc1)c1cccc([N+](=O)[O-])c1 101%, COc1ccc(C2CC(c3ccccc3)=NN2c2ccc(S(N)(=O)=O)cc2)cc1 (stereo not drawn) 94.1%
